Screening data: PubChem BioAssay, several laboratories
Hits are enriched below; roughly 2.7% of the tested compounds scored in any of these assays.
ANO1 activ = TMEM16A chloride channel activators or potentiators, primary screen, cell-based, HTS; 0.3% of 340,000 active; B-score at 10 µM; AID 623877, 2012; Anoctamin-1 (Mus musculus), Q8BHY3; HEK293 TMEM16A/YFP-H148Q/I152L, iodide quench fluorescence; hits give low values;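 active = fluorescence-ratio B-score plate-corrected deviation score at least 3 library SD below zero, with starting fluorescence score within 5 deviations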;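 note: channel opened by trigger with iodide after compound preincubation; score built on the fluorescence ratio of max minus min over baseline; more negative score means more quench and so TMEM16A activation or potentiation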
Target sequence (Q8BHY3 whole entry, looked up): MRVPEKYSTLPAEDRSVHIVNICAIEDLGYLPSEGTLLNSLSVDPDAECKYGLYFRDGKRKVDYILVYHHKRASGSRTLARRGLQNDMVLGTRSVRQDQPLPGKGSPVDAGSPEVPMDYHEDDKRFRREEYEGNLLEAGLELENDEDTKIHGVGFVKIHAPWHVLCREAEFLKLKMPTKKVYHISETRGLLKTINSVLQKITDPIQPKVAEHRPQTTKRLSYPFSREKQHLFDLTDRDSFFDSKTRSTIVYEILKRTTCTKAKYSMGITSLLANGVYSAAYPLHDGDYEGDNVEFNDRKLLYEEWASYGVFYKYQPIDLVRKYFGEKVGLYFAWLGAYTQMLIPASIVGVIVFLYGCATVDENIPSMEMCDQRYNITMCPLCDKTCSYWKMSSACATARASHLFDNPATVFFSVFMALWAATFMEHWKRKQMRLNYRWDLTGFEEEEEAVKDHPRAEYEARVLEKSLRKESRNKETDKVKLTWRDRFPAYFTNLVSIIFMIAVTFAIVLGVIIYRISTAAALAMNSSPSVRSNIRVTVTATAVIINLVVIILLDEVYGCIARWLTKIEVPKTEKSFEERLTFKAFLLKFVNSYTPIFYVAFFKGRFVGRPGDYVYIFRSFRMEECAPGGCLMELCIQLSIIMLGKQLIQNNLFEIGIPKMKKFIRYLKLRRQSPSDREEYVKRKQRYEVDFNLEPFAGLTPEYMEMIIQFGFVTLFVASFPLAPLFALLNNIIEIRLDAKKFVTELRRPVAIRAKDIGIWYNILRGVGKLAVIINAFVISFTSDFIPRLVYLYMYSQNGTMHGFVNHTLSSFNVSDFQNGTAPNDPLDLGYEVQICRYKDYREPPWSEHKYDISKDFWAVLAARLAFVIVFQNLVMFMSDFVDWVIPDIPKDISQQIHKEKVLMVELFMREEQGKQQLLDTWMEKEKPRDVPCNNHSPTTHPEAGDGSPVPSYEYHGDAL
IDE cell inh = human IDE inhibitors in live cells, primary screen, fluorescence polarization, HEK cells, FAbetaB substrate; Insulin-degrading enzyme (Homo sapiens), P14735; FAbetaB cleavage; inhibition, % at 5.59 µM; 0.41% of 320,000 active; AID 434962, 2010;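 active = percent inhibition above the average of all tested compounds plus 3 SD, set per screening campaign, cut at about 16% in these data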;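 note: IDE supplied by intact live HEK cells; FP after avidin binding of uncleaved biotin substrate so inhibition keeps polarization high; 0% = DMSO wells and 100% = 60 µM reference IDE inhibitor Ii1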
ANO1 block = TMEM16A chloride channel inhibitors, primary screen, cell-based, HTS; 1.2% of 310,000 active; normalized B-score (activity score, 25-100; higher = stronger inhibition) at 10 µM; HEK293 TMEM16A/YFP iodide influx fluorescence, ionomycin;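 active = ratio plate-corrected score three or more library SD toward inhibition, starting fluorescence score within five deviations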;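 note: score derived from kinetic fluorescence span divided by baseline fluorescence per well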
IDE act = human IDE activators in live cells, primary screen, fluorescence polarization, HEK cells, FAbeta-B substrate | 0.073% of 340,000 active | AID 493087, 2011 | activation, % at 5.96 µM | FAbeta-B cleavage; 0% vehicle, 100% cell-free pure enzyme wells | Insulin-degrading enzyme (Homo sapiens), P14735;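 active = activation above the mean of all tested compounds plus 3 SD, set per screening campaign, cut at about 17% in these data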
CHT block = inhibitors of human choline transporter CHT. 0.86% of 310,000 active. AID 488975, 2010. B-score at 10 µM. CHT-expressing cells, membrane potential dye, choline response; hits give low values;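 active = B-score over 3 SD under the library average, and starting fluorescence ratio not unusually high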;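 note: choline stimulus applied at its EC90 after an EC20 pre-addition; B-score computed on integrated fluorescence ratio after choline addition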
CHT allo act = CHT positive allosteric modulators, primary screen, cell-based, membrane potential dye, choline EC20; AID 488977, 2010; CHT-expressing cells; hits give high values; LV-AA mutant CHT in HEK293 cells; 0.49% of 310,000 active; High affinity choline transporter 1 (Homo sapiens), Q9GZV3; B-score at 10 µM;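 active = initial fluorescence not abnormally high and integrated response B-score, plate-corrected, over 3 SD above library mean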
CHT activ conf = CHT activators, confirmation, cell-based, membrane potential dye, duplicate. AID 504833, 2011. 91% of 2,500 active. CHT-expressing cells, membrane potential dye fluorescence (FDSS); % of choline EC20–EC90 response window; HEK293 expressing CHT LV-AA mutant; choline added at its EC20. activation, % at 10 µM. shares compounds with CHT allo act;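 active = primary screen active, with duplicate mean activation above negative control mean plus 3 SD, cut at about 11% in these data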
HEK293 MP dye = membrane potential response in parental HEK293 cells, counter-screen for CHT activator project, cell-based, membrane potential dye | shares compounds with CHT allo act | membrane potential dye fluorescence (FDSS); measured after EC20 choline addition | ratio readout change at 10 µM, hits read low | 62% of 2,500 active;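 active = duplicate-averaged ratio beyond 3 SD from buffer wells, up or down, though filed actives are nearly all decreases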
* = called active by the depositor.

O=C(NC1CCCCC1)C(c1ccncc1)N(C(=O)Cc1cccs1)c1ccccc1 (centres undefined) was read as ANO1 activ inactive, IDE cell inh -3, ANO1 block inactive, IDE act -2, CHT block inactive and CHT allo act inactive.
Screening CCOC(=O)c1sc(NC(=O)Cc2ccccc2OC)nc1C returned ANO1 activ inactive, IDE cell inh -9, ANO1 block inactive, IDE act 2, CHT block inactive, CHT allo act inactive, CHT activ conf 15* and HEK293 MP dye inactive.
For O=C(COC(=O)c1cc[n+]([O-])cc1)Nc1ccc(Cl)cc1[N+](=O)[O-] the results were ANO1 activ inactive, IDE cell inh 0, ANO1 block inactive, IDE act 2, CHT block inactive, CHT allo act inactive, CHT activ conf 20* and HEK293 MP dye -44*.
CCCC(c1nnnn1CS(=O)(=O)c1ccc(C)cc1)N1CCN(c2ccccc2)CC1 (centres undefined) was read as ANO1 activ inactive, IDE cell inh 1, ANO1 block inactive, IDE act -2, CHT block inactive, CHT allo act 7*, CHT activ conf 14* and HEK293 MP dye inactive.
NC(=S)NN=C1Cc2cccc3cccc1c23 was read as ANO1 activ inactive and IDE act -5.
`CCOc1ccc(Cl)cc1S(=O)(=O)N1CCC(C(=O)N2CCCC2)CC1` gave ANO1 activ inactive, IDE cell inh -2, ANO1 block inactive, IDE act 4, CHT block inactive and CHT allo act inactive.
For COc1ccc(/C=C/C(=O)NC(C)CCc2ccccc2)cc1 (centres undefined) the results were ANO1 activ inactive, IDE cell inh -5, ANO1 block inactive, IDE act 0, CHT block inactive, CHT allo act inactive, CHT activ conf 35* and HEK293 MP dye inactive.
`CC(C)(C)OC(=O)[C@H]1[C@H](c2ccc([N+](=O)[O-])cc2)C2(C(=O)c3ccccc3C2=O)C2c3ccccc3C=NN21` (some centres undefined) gave ANO1 activ inactive, IDE cell inh 2, ANO1 block inactive, IDE act 8, CHT block inactive, CHT allo act inactive, CHT activ conf 37* and HEK293 MP dye inactive.
c1cncc(-c2nc(NCCCN3CCOCC3)c3c4c(sc3n2)CCC4)c1 was read as ANO1 activ inactive, IDE cell inh 0, ANO1 block inactive, IDE act 0, CHT block inactive, CHT allo act 6.9*, CHT activ conf 24* and HEK293 MP dye -47*.
`CS(=O)(=O)c1ccc(Cl)c(NC(=O)COC(=O)CCN2C(=O)C3CC=CCC3C2=O)c1` (centres undefined) gave ANO1 activ inactive and IDE act 1.
CN1CCN(C(=O)CCc2nnc3ccc(N4CCC5(CC4)OCCO5)nn23)CC1 was read as ANO1 activ inactive, IDE cell inh 5, ANO1 block inactive, IDE act 5, CHT block inactive and CHT allo act inactive.
Screening CCN(CC(=O)Nc1ccc(NC(C)=O)cc1)C(=O)c1ccc(=O)n(C)n1 returned ANO1 activ inactive, IDE cell inh -6 and IDE act 1.
For CC(=O)NC(=S)Nc1sc2c(c1C#N)CCCCC2 the results were ANO1 activ inactive and IDE act -7.
